Key:
Test in all cases: log2 ratio of Biotin-Ahx-Ub-VS probe labelling (fragment/DMSO); higher = less target engagement (more negative = stronger competition), active = hit call of the paper (q ≤ 0.05, log2 ratio ≤ -1)
Details in all cases: compound concentration: 200 uM; treatment time: 3 h
[1] = target: T1, ALG13 (UniProt Q9NP73)
T1 sequence (whole entry): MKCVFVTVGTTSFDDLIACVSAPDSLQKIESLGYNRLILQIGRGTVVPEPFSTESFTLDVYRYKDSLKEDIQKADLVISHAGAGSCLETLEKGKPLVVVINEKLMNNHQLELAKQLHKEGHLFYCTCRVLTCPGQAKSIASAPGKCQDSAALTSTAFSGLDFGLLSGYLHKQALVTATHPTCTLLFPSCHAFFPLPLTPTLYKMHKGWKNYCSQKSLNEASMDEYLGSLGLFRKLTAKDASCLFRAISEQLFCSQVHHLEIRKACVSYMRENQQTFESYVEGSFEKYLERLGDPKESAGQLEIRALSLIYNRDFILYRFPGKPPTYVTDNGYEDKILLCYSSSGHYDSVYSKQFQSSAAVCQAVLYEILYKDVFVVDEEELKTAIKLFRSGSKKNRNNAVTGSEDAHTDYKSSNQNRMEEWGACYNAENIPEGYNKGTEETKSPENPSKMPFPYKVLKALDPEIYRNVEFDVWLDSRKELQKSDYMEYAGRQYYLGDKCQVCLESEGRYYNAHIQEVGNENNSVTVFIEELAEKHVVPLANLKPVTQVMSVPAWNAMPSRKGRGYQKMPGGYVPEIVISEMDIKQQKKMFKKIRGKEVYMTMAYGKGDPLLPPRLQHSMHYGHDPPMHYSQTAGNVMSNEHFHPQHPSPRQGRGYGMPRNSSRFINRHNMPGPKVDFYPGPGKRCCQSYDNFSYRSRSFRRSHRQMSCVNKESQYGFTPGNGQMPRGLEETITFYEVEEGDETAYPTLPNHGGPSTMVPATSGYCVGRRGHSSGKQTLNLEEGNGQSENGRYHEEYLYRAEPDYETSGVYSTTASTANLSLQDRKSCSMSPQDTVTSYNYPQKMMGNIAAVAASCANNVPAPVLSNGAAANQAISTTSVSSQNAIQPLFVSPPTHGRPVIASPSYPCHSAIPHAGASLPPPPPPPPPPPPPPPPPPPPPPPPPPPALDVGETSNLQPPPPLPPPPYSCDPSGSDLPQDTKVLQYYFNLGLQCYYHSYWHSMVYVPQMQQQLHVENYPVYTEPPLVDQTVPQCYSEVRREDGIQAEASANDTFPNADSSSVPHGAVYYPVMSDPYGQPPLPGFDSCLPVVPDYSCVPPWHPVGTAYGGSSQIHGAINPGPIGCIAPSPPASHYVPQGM
Outline: (§1)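 Lysate from HEK293T cells, 495 µg per sample in Tris/CHAPS/IGEPAL buffer with protease inhibitors, was treated for 3 h in triplicate with fragment at 200 µM or vehicle. Biotin-Ahx-Ub-VS was next added at 0.5 µM final for 1 h. The labelled DUBs were enriched with NeutrAvidin, digested with LysC and trypsin, and run by diaPASEF LC-MS/MS, with values given as average log2 fragment/vehicle ratios by unpaired t-test on global-median-normalised Spectronaut quantities of proteins with ≥2 unique peptides.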

[2] = target: ATXN3 (UniProt P54252)
Chain of ATXN3 (P54252 whole entry): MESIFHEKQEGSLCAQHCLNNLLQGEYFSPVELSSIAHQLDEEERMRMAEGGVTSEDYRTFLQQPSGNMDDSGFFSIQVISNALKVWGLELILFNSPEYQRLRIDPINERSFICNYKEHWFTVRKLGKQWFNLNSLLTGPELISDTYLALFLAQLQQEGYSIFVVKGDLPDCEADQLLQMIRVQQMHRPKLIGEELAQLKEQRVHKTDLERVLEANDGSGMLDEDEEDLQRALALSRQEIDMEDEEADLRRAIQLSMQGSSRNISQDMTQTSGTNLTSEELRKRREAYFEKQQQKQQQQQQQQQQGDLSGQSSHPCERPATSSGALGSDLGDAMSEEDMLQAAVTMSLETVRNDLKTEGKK
Outline: as §1

[3] = target: T2, BAP1 (UniProt Q92560)
T2 sequence (whole entry): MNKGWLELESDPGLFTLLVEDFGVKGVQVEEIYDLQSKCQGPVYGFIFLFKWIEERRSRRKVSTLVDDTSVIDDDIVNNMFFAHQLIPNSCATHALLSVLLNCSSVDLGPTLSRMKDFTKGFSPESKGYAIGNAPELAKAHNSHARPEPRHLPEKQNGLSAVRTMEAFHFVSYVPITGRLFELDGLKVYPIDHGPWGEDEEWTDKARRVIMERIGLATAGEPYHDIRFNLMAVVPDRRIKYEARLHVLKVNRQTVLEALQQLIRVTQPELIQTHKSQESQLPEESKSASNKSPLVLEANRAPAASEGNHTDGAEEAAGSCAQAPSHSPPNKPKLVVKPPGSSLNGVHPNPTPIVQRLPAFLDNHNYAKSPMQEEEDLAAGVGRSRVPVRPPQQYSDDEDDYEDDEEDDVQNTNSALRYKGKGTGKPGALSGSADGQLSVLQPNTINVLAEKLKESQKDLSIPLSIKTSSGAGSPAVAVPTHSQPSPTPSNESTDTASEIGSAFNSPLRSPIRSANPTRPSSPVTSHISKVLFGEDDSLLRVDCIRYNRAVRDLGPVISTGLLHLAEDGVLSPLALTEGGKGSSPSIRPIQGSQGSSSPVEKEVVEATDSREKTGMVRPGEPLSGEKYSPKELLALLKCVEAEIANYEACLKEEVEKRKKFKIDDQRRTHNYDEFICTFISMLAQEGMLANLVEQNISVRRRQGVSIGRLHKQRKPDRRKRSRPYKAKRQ
Outline: as §1

[4] = target: EIF3F (UniProt O00303)
Chain of EIF3F (O00303 whole entry): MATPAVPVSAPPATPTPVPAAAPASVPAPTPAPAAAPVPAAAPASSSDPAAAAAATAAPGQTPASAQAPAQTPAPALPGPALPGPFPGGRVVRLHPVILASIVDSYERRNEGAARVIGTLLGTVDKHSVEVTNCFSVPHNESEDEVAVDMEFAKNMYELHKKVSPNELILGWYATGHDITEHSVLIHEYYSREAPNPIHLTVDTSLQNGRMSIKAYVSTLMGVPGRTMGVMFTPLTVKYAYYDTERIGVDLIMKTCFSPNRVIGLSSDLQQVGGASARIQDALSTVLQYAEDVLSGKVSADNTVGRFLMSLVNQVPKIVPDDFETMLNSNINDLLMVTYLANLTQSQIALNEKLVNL
Outline: as §1

[5] = target: EIF3H (UniProt O15372)
Chain of EIF3H (O15372 whole entry): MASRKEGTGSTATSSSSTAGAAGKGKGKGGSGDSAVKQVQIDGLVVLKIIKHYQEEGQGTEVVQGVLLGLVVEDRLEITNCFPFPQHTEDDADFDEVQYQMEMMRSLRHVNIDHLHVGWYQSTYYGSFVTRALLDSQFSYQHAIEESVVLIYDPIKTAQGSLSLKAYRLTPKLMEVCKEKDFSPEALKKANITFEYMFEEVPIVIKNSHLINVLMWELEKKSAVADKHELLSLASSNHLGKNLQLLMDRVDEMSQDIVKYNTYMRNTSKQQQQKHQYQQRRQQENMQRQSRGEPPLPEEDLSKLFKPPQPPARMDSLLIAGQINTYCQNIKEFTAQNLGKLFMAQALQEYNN
Outline: as §1

[6] = target: T3, FAM105A (UniProt Q9NUU6)
T3 sequence (whole entry): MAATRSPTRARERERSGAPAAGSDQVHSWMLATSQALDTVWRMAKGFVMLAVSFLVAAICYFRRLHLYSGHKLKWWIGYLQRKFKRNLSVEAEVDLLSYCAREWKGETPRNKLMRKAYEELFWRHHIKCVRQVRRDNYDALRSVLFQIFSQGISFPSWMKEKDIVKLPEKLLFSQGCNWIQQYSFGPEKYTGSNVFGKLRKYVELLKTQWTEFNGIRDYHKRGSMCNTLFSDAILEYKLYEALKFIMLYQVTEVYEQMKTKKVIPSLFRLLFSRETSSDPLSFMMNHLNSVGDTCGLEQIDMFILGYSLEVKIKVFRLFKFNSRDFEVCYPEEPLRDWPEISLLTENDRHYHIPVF
Outline: as §1

[7] = target: OTUB1 (UniProt Q96FW1)
Chain of OTUB1 (Q96FW1 whole entry): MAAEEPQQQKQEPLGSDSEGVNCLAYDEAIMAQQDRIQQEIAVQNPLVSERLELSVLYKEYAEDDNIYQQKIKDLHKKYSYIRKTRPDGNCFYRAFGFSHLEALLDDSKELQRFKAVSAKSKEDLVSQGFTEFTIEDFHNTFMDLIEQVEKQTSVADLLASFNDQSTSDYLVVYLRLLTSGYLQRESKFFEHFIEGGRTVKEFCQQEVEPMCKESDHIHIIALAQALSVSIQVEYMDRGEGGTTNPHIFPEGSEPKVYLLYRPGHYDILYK
Outline: as §1

[8] = target: T4, OTUD4 (UniProt Q01804)
T4 sequence (whole entry): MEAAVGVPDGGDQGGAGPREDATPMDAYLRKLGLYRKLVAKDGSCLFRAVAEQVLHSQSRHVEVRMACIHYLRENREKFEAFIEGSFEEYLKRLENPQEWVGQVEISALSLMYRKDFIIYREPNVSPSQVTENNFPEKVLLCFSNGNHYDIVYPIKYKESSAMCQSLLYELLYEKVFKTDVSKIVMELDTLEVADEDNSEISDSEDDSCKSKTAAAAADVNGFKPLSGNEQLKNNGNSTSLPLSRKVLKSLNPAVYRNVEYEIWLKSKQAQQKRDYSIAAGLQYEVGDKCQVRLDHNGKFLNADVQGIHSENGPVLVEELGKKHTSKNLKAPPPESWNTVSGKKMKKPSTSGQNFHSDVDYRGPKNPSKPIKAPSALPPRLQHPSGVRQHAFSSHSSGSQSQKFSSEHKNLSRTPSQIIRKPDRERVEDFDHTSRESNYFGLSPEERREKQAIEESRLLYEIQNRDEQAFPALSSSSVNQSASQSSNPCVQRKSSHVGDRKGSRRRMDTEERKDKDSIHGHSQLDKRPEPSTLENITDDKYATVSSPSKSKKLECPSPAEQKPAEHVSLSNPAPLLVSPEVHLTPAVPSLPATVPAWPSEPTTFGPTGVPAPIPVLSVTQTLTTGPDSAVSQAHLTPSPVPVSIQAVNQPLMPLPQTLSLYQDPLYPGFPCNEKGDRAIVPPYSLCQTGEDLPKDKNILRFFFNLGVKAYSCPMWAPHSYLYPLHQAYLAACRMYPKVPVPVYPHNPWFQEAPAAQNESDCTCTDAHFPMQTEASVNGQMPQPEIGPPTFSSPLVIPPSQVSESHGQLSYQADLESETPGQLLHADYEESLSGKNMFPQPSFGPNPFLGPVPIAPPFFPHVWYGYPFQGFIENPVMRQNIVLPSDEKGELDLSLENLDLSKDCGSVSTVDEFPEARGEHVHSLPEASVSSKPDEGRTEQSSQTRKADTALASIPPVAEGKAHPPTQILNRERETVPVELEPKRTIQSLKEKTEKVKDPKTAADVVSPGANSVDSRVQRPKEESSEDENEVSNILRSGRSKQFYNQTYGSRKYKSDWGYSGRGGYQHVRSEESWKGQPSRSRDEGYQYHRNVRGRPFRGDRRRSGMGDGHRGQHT
Outline: as §1

[9] = target: T5, OTUD5 (UniProt Q96G74)
T5 sequence (whole entry): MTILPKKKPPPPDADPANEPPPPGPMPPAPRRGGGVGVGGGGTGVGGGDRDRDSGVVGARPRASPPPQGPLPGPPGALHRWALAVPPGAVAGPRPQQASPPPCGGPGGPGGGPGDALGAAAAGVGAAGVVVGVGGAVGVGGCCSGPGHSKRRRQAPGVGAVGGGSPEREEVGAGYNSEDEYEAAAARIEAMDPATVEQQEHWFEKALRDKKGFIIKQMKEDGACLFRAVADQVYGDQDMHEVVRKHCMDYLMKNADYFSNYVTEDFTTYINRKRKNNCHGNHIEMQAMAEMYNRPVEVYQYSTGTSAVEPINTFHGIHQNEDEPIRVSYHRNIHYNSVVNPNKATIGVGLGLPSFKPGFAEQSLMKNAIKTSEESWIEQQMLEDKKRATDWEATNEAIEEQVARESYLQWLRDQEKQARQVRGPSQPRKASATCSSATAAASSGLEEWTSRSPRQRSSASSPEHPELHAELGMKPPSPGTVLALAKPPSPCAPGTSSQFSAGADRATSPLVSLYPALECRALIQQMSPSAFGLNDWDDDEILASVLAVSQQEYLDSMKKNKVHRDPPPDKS
Outline: as §1

Measured: log2 ratio of Biotin-Ahx-Ub-VS probe labelling

Cc1ccc(CC(CO)CNC(=O)CCl)cc1 (stereo not drawn)
inactive: [1] -0.289 | [2] -0.385 | [4] 0.0794 | [5] 0.139 | [6] 0.442 | [7] -0.0508 | [8] -0.858 | [9] -0.455
active: [3] -3.74

Cc1n[nH]c(=O)c2c(NC(=O)CCl)oc(C)c12
inactive: [1] 0.211 | [2] 0.117 | [3] 0.169 | [4] 0.173 | [5] 0.156 | [6] -0.0353 | [7] 0.329 | [8] 0.0677 | [9] -0.187

C[C@@H](NC(=O)CCl)c1cccc(C#N)c1
active: [3] -2.8
inactive: [1] 0.118 | [2] -0.463 | [4] -0.345 | [5] 0.144 | [6] 0.148 | [7] -0.229 | [8] -0.372 | [9] -0.284

Cc1cccn2cc(CCNC(=O)CCl)nc12.Cl
inactive: [1] 0.103 | [2] -0.114 | [3] -0.597 | [4] -0.323 | [5] 0.00132 | [6] 0.112 | [7] -0.0371 | [8] 0.123 | [9] 0.0126

Cc1noc(C)c1CNC(=O)CCl
active: [3] -2.03
inactive: [1] -0.968 | [2] -0.884 | [4] -0.561 | [5] 0.0244 | [6] 0.341 | [7] -0.618 | [8] -0.737 | [9] -0.764

CNC(=O)C1(NC(=O)CCl)CCCCC1
active: [3] -1.12
inactive: [1] -1.06 | [2] -0.161 | [4] -0.192 | [5] 0.0858 | [6] -0.00491 | [7] 0.0146 | [8] -0.439 | [9] -0.0782

O=C(CCl)Nc1nnc(CC(F)(F)F)o1
inactive: [1] -0.0296 | [2] -0.129 | [3] -0.573 | [4] -0.0944 | [5] 0.23 | [6] 0.0181 | [7] 0.15 | [8] -0.445 | [9] -0.385

Source: the supplement of paper PMC11732987, “Enantioselective OTUD7B fragment discovery through chemoproteomics screening and high-throughput optimisation” (Communications Chemistry, 2025)
